Results as given in PubChem BioAssay (NCI).
Where “and” joins values, the source holds several entries; their conditions need not be identical. Equal entries are not always repeated. This is part of a sample that, as a whole, favours compounds with a hit. Of some 83,000 tested, about 20% had one in any assay.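 The test compound was applied at a single concentration to cells in 96-well plates for 48 hours, and percent growth was recorded.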 Calls of active or inactive are those of the source. Rule for the calls: active = growth percent below 10; inactive = the rest.

test system: MDA-MB-435 melanoma; test: NCI-60 one-dose screen, 48 h (100 = growth as untreated, 0 = no growth, -100 = all killed); conditions: 10 µM unless noted

Row | Compound | growth
1 | O=C(/C=C/c1cccc(F)c1)c1cccc(OCCCCOc2cccc(C(=O)/C=C/c3cccc(F)c3)c2)c1 | 103% (inactive)
2 | O=S(=O)(NCCCNc1nccc(-c2[nH]c(-c3ccccc3)nc2-c2ccc(F)c(O)c2)n1)c1ccc(C(F)(F)F)cc1 | -40.6% (active)
3 | O=C(CCCCCCNC(=O)C(O)(O)C(F)(F)F)Nc1ncc(-c2ccccc2)s1 | 0.873% (active)
4 | CN(C)c1ccc(/C=N/Nc2nc(N/N=C/c3ccc(N(C)C)cc3)nc(N3CCCCC3)n2)cc1 | 60.4% (inactive)
5 | NC1[C@H]2CN(c3cnc(C(=O)Nc4cc(F)cc5cccnc45)cn3)C[C@@H]12 (stereo partly specified) | 90% (inactive)
6 | Clc1cccc(/C=N/Nc2nc(N/N=C/c3cccc(Cl)c3)nc(N3CCCCC3)n2)c1 | 90.4% (inactive)
7 | CC(Nc1ncnc2ccc(-c3cnc4cnccn34)cc12)c1ccccc1 (stereo unspecified) | 69.1% (inactive)
8 | CN1CCN(c2ccc(Nc3nc(NCCNC(=O)c4ccccc4)c4sccc4n3)cc2)CC1 | 59.3% (inactive)
9 | O=C(CSc1nc2ccccc2c(=O)n1-c1ccccc1)N/N=C/c1ccc(Oc2ccc(Cl)cc2)cc1 | 84.6% (inactive)

test system: SW-620 colon; test: as above; conditions: 10 µM unless noted

Row | Compound | growth
10 | O=C(/C=C/Nc1ccc(S(=O)(=O)Nc2ncccn2)cc1)c1ccc(N=Cc2c(O)[nH]c3ccccc23)cc1 | 112% (inactive)
11 | CCCCCN1C(=O)/C(=c2\sc3n(c2=O)C2C(NN=3)N(CC)C(=O)N2CC)c2cccc(C)c21 (stereo unspecified) | 43.5% (inactive)
12 | C#C[C@]1(O)CC[C@H]2[C@@H]3CC=C4c5sc(Nc6ncccc6C)nc5CC[C@]4(C)[C@H]3CC[C@@]21C | -40.9% (active)
13 | O=C1CSC(c2cn(-c3ccccc3)nc2-c2ccc(Cl)cc2)N1c1ccccc1 (stereo unspecified) | 120% (inactive)
14 | CC(=O)Nc1ccccc1-c1nc2ccccc2s1 | 107% (inactive)
15 | O=C(/C=C/c1cccc(Br)c1)c1cccc(OCCCCOc2cccc(C(=O)/C=C/c3cccc(Br)c3)c2)c1 | 98.3% (inactive)
16 | C/C(=C(\c1ccc(O)cc1)c1ccc(OCCN2CCCCCC2)cc1)c1ccc(Cl)cc1 | -2.89% (active)
17 | Clc1ccc(CSc2nnc(-c3ccc(Cl)cc3)n2-c2ccccc2)cc1 | 91.6% (inactive)
18 | O=C(CCCCCCNC(=O)C(O)(O)C(F)(F)F)Nc1nc2ccccc2s1 | 4.75% (active)
19 | CC(C)NC(=O)c1cc(-c2ccc(NC(=O)Nc3ccc(F)c(C(F)(F)F)c3)cc2)nc2cccnc12 | 106% (inactive)
20 | COc1ccc(-c2cnc(NC(=O)CCCCCCNC(=O)C(O)(O)C(F)(F)F)s2)cc1 | 0.251% (active)
21 | C/C=C/CC(C)C(O)[C@H](NC(=O)[C@@H]1CCCN1C(=O)[C@](C)(CC)NC(=O)CCCCCCCCC)C(=O)N[C@@](C)(CC)C(=O)N[C@@H](CCC(N)=O)C(=O)N[C@H](CCC(N)=O)C(=O)NC(C)(C)C(=O)NC(C)(C)C(=O)N[C@@H](CCC(N)=O)C(=O)N[C@H](CC(C)C)C(=O)N[C@H](CO)CC(C)C (stereo partly specified) | 83.1% (inactive) and 14.5% (inactive)
22 | CC1CC(=O)C2=C(C1)Nc1ccc(Br)cc1CC2c1c[nH]c2ccc(Br)cc12 (stereo unspecified) | 33.5% (inactive)
23 | CC(C)(C)Nc1nc2c(OCCc3ccccc3)cccn2c1-c1cccc(Oc2ccccc2)c1 | 23.5% (inactive)
24 | CCCC/C(=C\c1ccc(O)c(O)c1)C(=O)NC(Cc1ccccc1)C(=O)C(=O)NCCc1ccc(OC)cc1 (stereo unspecified) | 101% (inactive)
25 | COC(=O)c1cccc(NC2=C(Cl)C(=O)c3nc(C)ccc3C2=O)c1 | 0.0392% (active)
26 | NC1CC2(CCN(c3cnc(C(=O)Nc4cc(F)cc5cccnc45)cn3)CC2)C1 | 42.8% (inactive)
27 | COC(=O)c1ccc(NC2=C(Cl)C(=O)c3nc(C)ccc3C2=O)cc1 | 18.3% (inactive)
28 | CC(Nc1c(C#N)cnc2ccc(-c3cncc(-c4n[nH]c(=O)o4)c3)cc12)c1ccccc1 (stereo unspecified) | 18.7% (inactive)
29 | CC(=O)OC[C@]12CC[C@@H](C(=O)/C=C/c3cccnc3)[C@@H]1[C@H]1CC[C@@H]3[C@@]4(C)CC[C@H](OC(C)=O)C(C)(C)[C@@H]4CC[C@@]3(C)[C@]1(C)CC2 | 7.96% (active)
30 | CC(O)c1cccc(/C(N)=N/C(N)=N/c2nc3ccccc3s2)c1 (stereo unspecified) | 98.2% (inactive)
31 | CC(C)=CCC[C@](C)(O)[C@H]1CC[C@]2(C)[C@@H]1CC[C@@H]1[C@@]3(C)CC[C@H](N)C(C)(C)[C@@H]3CC[C@]12C | 8.73% (active)
